An excerpt weighted towards active compounds, which were near 17% of everything screened.
TDP1 cell CPT: DT40-hTDP1 cell growth loss with CPT | chicken DT40 Tdp1-/-;hTDP1 cells + 20 nM CPT, ATP luminescence, 48 h | Potency, µM (doses to about 46.2 µM), inactives show at the highest dose activity change, negative = growth inhibition, hits mostly inhibitors | hit rate 12% among 420,000; note: % is set by controls: 0 for no effect and ±100 for the full control effect; nearly all actives have a fitted effect of over 55% in size
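Chicken DT40 Tdp1-/- cells complemented with human TDP1, 400 cells/well, exposed to compounds plus 20 nM camptothecin for at least 48 h at 37 C; viability read as ATP content by CellTiter-Glo luminescence.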
HepG2 tox: HepG2 cytotoxicity, counter-screen for TGF-b inhibitors | AID 588856 | HepG2 CAGA-GFP viability, ATP luminescence, 18 h | Potency, µM (highest dose often 46.1 µM), for inactives: at the top dose activity change, negative = cytotoxicity, usual class: cytotoxic | hit rate 0.76% among 410,000
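CellTiter-Glo luminescence gave cytotoxicity after 18 hours at 37 degrees C. The cells were HepG2 CAGA-GFP in 1% FBS DMEM, stimulated with 500 pg/mL TGF-beta after compound addition. %Activity was normalised to no-cell wells (complete cell-killing) and DMSO (no toxicity), and curves were fitted and classified.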
TGFb inhibitor: TGF-b pathway inhibition; Potency, µM (series often up to 46.1 µM), for inactives: at the top dose activity, negative = inhibition, most hits filed as inhibitors; hit rate 1.2% among 410,000; HepG2 CAGA-GFP TGF-b/SMAD3 reporter, GFP fluorescence, 18 h; TGF-beta stimulated, 500 pg/mL final; AID 588855; note: % is set by controls: 0 for no effect and ±100 for the full control effect; nearly all actives have a fitted effect of over 65% in size
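HEPG2 CAGA-GFP, 1000 cells/well; 2 h settle, 37 C; cpd via pin tool; TGF-b 500 pg/mL final; 18 h, 37 C; GFP imaging ex488/em500-530; %Activity normalised to -TGF-b and +DMSO controls; CRC fit, curve class.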
S2 tox: cell viability loss in ATXN counter-screen | S2 cells (HEK-293 line with an ATXN2-luciferase reporter) viability, CellTiter-Fluor protease fluorescence, 24 h | Potency, µM (highest dose often 56.7 µM), hits mostly cytotoxic | hit rate 0.49% among 400,000 | AID 651635; note: nearly all actives have a fitted effect of over 40% in size
DT40 TDP1 no CPT: qHTS for Inhibitors of human tyrosyl-DNA phosphodiesterase 1 (TDP1): qHTS in cells in absence of CPT. hit rate 15% among 420,000. Potency, µM (top dose mostly 46.2 µM), for the others: at the top dose activity change, negative = growth inhibition, hits mostly inhibitors. DT40 Tdp1-/- hTDP1 cells, no CPT, ATP luminescence, 48 h; note: % is set by controls: 0 for no effect and ±100 for the full control effect; nearly all actives have a fitted effect of over 55% in size
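Cells were dispensed at 400 per well, compounds added by pin tool, plates incubated ≥48 hr at 37 °C, then CellTiter-Glo added for 30 min at room temperature before luminescence reading. Line: DT40 Tdp1-/- complemented with hTDP1; camptothecin omitted.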
ATXN2 expr inh: inhibitors of ATXN2 expression; Potency, µM (highest dose often 57 µM), for inactives: at the top dose activity change, negative = inhibition, most hits filed as inhibitors; hit rate 0.72% among 360,000; AID 1745845; HEK-293 ATXN2-luciferase reporter, luminescence, 24 h; note: % is set by controls: 0 for no effect and ±100 for the full control effect; nearly all actives have a fitted effect of over 55% in size
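ATXN2-luciferase reporter cells (luciferase flanked by upstream and downstream ATXN2 gene portions) were treated 24 h at 37 °C with compounds at up to 57 uM. SteadyGlo luminescence gave expression; GF-AFC fluorescence gave viability.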
Numbers without * were called inactive; i = inactive; ? = inconclusive; / = no result given; [ ] = remark or other dose. Calls come from the whole dose curve; as a rule, active = well fitted curve in the direction sought with a large enough effect; inconclusive = small, poorly fitted or top-dose-only effect, or another doubt; inactive = no such curve, though single readings can be large; an effect the other way counts as inactive or inconclusive. Potency is the fitted concentration of half-maximal effect.

SMILES	TDP1 cell CPT	HepG2 tox	TGFb inhibitor	S2 tox	DT40 TDP1 no CPT	ATXN2 expr inh
CC12CCCC(C(C#N)C(N)=O)(C1)NC(=O)C2C#N (stereo not given)	19%	-3%	?	i	-9%	-14%
CC(C)C(c1nnnn1Cc1ccccc1)N1CCc2ccccc2C1 (stereo not given)	?	-6%	0%	i	16µM*	-11%
CCCCn1c(NC(=O)c2ccccc2)c(C#N)c2nc3ccccc3nc21	26µM*	-36%	?	/	18µM*	?
CNC(=O)C1CC(=O)N(Cc2ccc3c(c2)OCO3)C(=Nc2ccc(OC)cc2)S1 (stereo not given)	-2%	1%	3%	i	-14%	-15%
O=C1[C@@H](Oc2ccccc2)[C@@H](c2cccnc2)N1c1ccccc1	21µM*	-19%	-16%	?	18µM*	?
O=C(Nc1cccc(-c2cccc(F)c2)c1)C1CCN(C2CCOCC2)CC1	?	-34%	-29%	?	?	/
Cc1cccc(C(=O)Nc2ccc(C(=O)c3ccncc3)cc2)c1	?	-4%	-8%	?	15µM*	/
O=C(Nc1cc(C(F)(F)F)ccc1N1CCOCC1)C1CCCO1 (stereo not given)	-23%	-30%	?	i	-17%	-8%
Cc1nnc(SCC(=O)c2ccc(Cl)cc2)n(N)c1=O	-9%	16%	?	?	-11%	56%
CC(C)=CCC/C(C)=C/CNC(=O)C[C@H]1C[C@H](C(=O)N2CCCCC2)[C@@]2(C)c3[nH]c4cc(CCC(=O)N(C)C)ccc4c3CCN2C1=O	7.3µM*	-47%	?	32µM*	15µM*	?
Cn1c(=O)c(C(=O)NCCCc2ccccc2)c(O)c2ccccc21	-15%	-14%	?	i	?	/
COc1ccc2c(-c3ccccc3)cc(N3CCOCC3)nc2c1	-29%	-6%	-29%	i	?	-9%
O=[N+]([O-])c1ccccc1S(=O)(=O)n1cnc2ccccc21	5%	1%	14%	i	10%	-9%
CN(CC(=O)Nc1cccc(F)c1)CC(=O)Nc1ccccc1Oc1ccccc1	?	-10%	-10%	?	?	/
COCc1ccc(CN2CCOc3c(O)cc(-c4cc(C)c5ccc(F)cc5n4)cc3C2)o1	-1%[9.04 µM]	/	/	?	?	/
CCOC(=O)c1c(-c2ccc(C)o2)csc1NC(=S)NC(=O)c1ccccc1Br	16µM*	-30%	-27%	i	?	9%
COc1cc2c(cc1OC)C(COc1ccc(F)cc1)N(C(=O)c1cccc(F)c1)CC2 (stereo not given)	16µM*	-30%	-25%	i	?	?
CC(=O)Nc1ccc(NC(=O)c2c(-c3ccccc3)noc2C)cn1	-14%	-4%	5%	i	5%	-2%
CC(NC(=O)c1ccc(Cn2c(=O)c3cccn3c3cccnc32)cc1)c1ccccc1 (stereo not given)	-29%	-5%	-19%	/	?	/
COC(=O)c1ccccc1NC(=O)CSc1nc2ccsc2c(=O)n1CCC(C)C	1%	3%	-5%	/	-2%	/
CCc1ccc2c(c1)c(N=NC1=NC(=O)CS1)c(O)n2C	-28%	0%	-3%	i	16µM*	-14%
Cc1ccc(-n2c(=O)c3ccc(C(=O)NCc4ccco4)cc3n(Cc3cccc(Cl)c3)c2=O)cc1	-22%	7%	10%	i	?	5%
O=C1OCCC1=COCCCCCCOC=C1CCOC1=O	-10%	-5%	-1%	i	?	/
CCc1ccc(NC(=O)C(=O)NCCN2CCN(S(=O)(=O)c3ccccc3)CC2)cc1	-12%	15%	-14%	i	-23%	-4%
Cc1nn(C)c(C(=O)Sc2cccc(Cl)c2)c1[N+](=O)[O-]	4.6µM*	-60%	-21%	i	2.9µM*	16%
SMILES	TDP1 cell CPT	HepG2 tox	TGFb inhibitor	S2 tox	DT40 TDP1 no CPT	ATXN2 expr inh
O=[N+]([O-])c1ccc(Cl)cc1N/N=C/c1ccncc1	-8%	-27%	-6%	/	4%	/
Cc1ccc([C@H]2N[C@]3(CCCN(Cc4ccc(Br)cc4)C3=O)[C@H]3C(=O)N(C)C(=O)[C@@H]23)cc1	3%	-12%	1%	i	13µM*	-13%
COC(=O)c1ccccc1NC(=O)CCCn1c(C)c2cnn(-c3ccccc3)c(=O)c2c1C	-21%	-17%	?	i	-17%	-6%
Cc1ccc2cc(C(c3nnnn3C3CCCC3)N(Cc3ccccc3)Cc3ccco3)c(=O)[nH]c2c1 (stereo not given)	21µM*	8%	?	i	?	11%
Cc1ccc(CNC(=O)C2CN(S(C)(=O)=O)c3cc(Cl)ccc3O2)cc1 (stereo not given)	1%	-8%	-15%	i	?	-23%
Cc1csc2nc(COC(=O)c3ccccc3NC(=O)c3cccc(Br)c3)cc(=O)n12	18µM*	-4%	-1%	/	8.2µM*	/
COc1cccc(NC(=O)CSc2nc3ccccc3c(=O)n2C)c1	16µM*	-20%	-1%	?	23µM*	/
O=C(CN1CCN(S(=O)(=O)c2ccccc2)CC1)Nc1ccc([N+](=O)[O-])cc1	18µM*	-28%	?	i	12µM*	-8%
Cn1c(C(=O)NCCc2ccccc2)cc2sc(Cl)cc21	-18%	-30%	2%	i	-18%	29%
OCC1(CO)CCCC(CO)(CO)C1O	1%	1%	0%	i	0%	-20%
CCN(CC)CCNC(=O)c1ccc(CS(=O)(=O)c2ccc(Br)cc2)o1	?	-11%	4%	i	-23%	-2%
Cc1ccc(Oc2cc([N+](=O)[O-])cc3c2C(=O)Nc2ccccc2O3)cc1	?	-30%	-22%	i	15µM*	-12%
Cc1[nH]n(-c2ccc([N+](=O)[O-])cc2)c(=O)c1C=NCCN1CCN(C(=O)c2ccc(Br)cc2)CC1	18µM*	7.1µM*	-2%	i	15µM*	-27%
Cc1cnc(C(=O)OCC(=O)NC(C)CCc2ccccc2)cn1 (stereo not given)	24%	-22%	-9%	i	20%	1%
COc1ccc(C2NCCc3c2[nH]c2ccccc32)cc1CN1CCc2cc(OC)c(OC)cc2C1C (stereo not given)	?	-44%	-17%	i	18µM*	?
CCCN1CNc2c(c(=O)[nH]c(=S)n2CCc2ccc(Cl)cc2Cl)C1	?	/	/	/	13µM*	/

Screens from PubChem.
